Screening data (PubChem)
HCV inhibitor = inhibitors of hepatitis C virus infection; Huh7.5.1 HCVcc-Cre infection, luciferase reporter, 44 h; Potency, µM (titrated, usually from 41.8 µM), without a hit: at the highest dose activity change, negative = inhibition, actives largely listed as inhibitors; 340,000 compounds, 3.4% hits; AID 651820; note: potency is the fitted concentration of half-maximal effect; % is set by controls: 0 for no effect and ±100 for the full control effect
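Infectious HCV cell culture screen: compound-treated cells (1,000/well, pre-plated 4 h) are infected with HCVcc-Cre at roughly 0.5 moi and grown 44 h. Infection is quantified by luciferase signal after 15 min substrate incubation at room temperature.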
Sm TGR block = inhibitors of Schistosoma mansoni thioredoxin glutathione reductase. Q962Y6. purified TGR, DTNB reduction, TNB absorbance 405 nm. Potency, µM (highest dose often 114 µM), inactives show at the top dose activity change, negative = inhibition, hits mostly inhibitors. 360,000 compounds, 3% hits. AID 485364; note: potency is the fitted concentration of half-maximal effect; % is set by controls: 0 for no effect and ±100 for the full control effect; nearly all actives have a fitted effect of over 60% in size
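Kinetic colorimetric format: TGR-catalysed, NADPH-driven DTNB reduction monitored via TNB absorbance. Enzyme dispensed at 20 nM; compound exposure 15 min at room temperature before reaction start.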
Pf growth 48h = P. falciparum growth inhibition at 48 hours (one generation); P. falciparum luciferase growth in erythrocytes, 48 h; Potency, µM (doses to about 28.7 µM), for the others: top-dose activity change, negative = inhibition, hits mostly inhibitors; 310,000 compounds, 5.9% hits; AID 504832; note: potency is the fitted concentration of half-maximal effect; % is set by controls: 0 for no effect and ±100 for the full control effect
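Growth was read as firefly luciferase luminescence after a 48 h, 37 C, 5% CO2 exposure of compounds to reporter-bearing P. falciparum cultures (0.1% parasitemia, 2% hematocrit final) in Albumax-supplemented RPMI 1640.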
SARS PLP yeast = SARS-CoV PLP inhibition in yeast. S. cerevisiae expressing SARS-CoV PLpro, growth rescue. Potency, µM (titrated, usually from 32.9 µM), without a hit: at the top dose activity, positive = growth rescue, hits mostly activators. 330,000 compounds, 0.19% hits. AID 485353; calls by dose curve; note: potency is the fitted concentration of half-maximal effect; 0% is about no effect; nearly all actives have a fitted effect of over 55% in size
Pf growth 96h = inhibits malaria parasite growth, 96 h; P. falciparum luciferase reporter growth, 96 h; Potency, µM (top dose mostly 28.7 µM), without a hit: at the top dose activity change, negative = inhibition, actives largely listed as inhibitors; 320,000 compounds, 6.9% hits; AID 504834; note: potency is the fitted concentration of half-maximal effect; % is set by controls: 0 for no effect and ±100 for the full control effect
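P. falciparum expressing integrated firefly luciferase grown in erythrocytes (2% hematocrit, 0.05% parasitemia final) with compounds for 96 hours at 37 C, 5% CO2. Growth inhibition read as loss of luminescence after adding luciferase detection reagent.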
HCMV antiviral = human cytomegalovirus inhibition | activity change, negative = inhibition, % at 57.5 µM | 410,000 compounds, 4.5% hits | HFF cells, HCMV-luciferase reporter, 72 h; stronger effect = lower value | AID 1259415; in the data active = activity change below about -60%; inconclusive = no clear call, values can overlap the other calls; inactive = above about -39%; note: % is set by controls: 0 for no effect and ±100 for the full control effect
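Compounds were evaluated in HFFs infected with an HCMV luciferase reporter virus (MOI 1 PFU/cell). Luciferase in lysates collected 72 h post infection served as the replication measure.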
The depositor's hits bear a star; ? = inconclusive; . = no result shown; ! = not confirmed by another sample; [ ] = dose if it differs, or a comment. Hits are enriched below; roughly 15% of the tested compounds scored in any of these assays. Unless noted, calls come from the whole dose curve; as a rule, active = well fitted curve in the direction sought with a large enough effect; inconclusive = small, poorly fitted or top-dose-only effect, or another doubt; inactive = no such curve, though single readings can be large; an effect the other way counts as inactive or inconclusive.

SMILES	HCV inhibitor	Sm TGR block	Pf growth 48h	SARS PLP yeast	Pf growth 96h	HCMV antiviral
CCOC(=O)/C(=C/C=C/c1ccccc1)NC(=O)c1ccccc1	?	5.2%	16.7%	-0.8%	10.4µM*	?
Clc1cccc2c3c([nH]c12)CCNC3	?	-13.2%	12.6%	6.1%	0.586µM*	-32.0
Cc1nc(Cc2nnc(SCC(=O)N3c4ccccc4NC(=O)C3(C)C)o2)cs1	.	.	.	.	.	13.7
COc1ccc(N2CCN(C(=O)CN(C)S(=O)(=O)c3cccs3)CC2)cc1	-18.6%	-17.4%	0.6%	-1.6%	-6.8%	-99.8*!
Cc1ccc(N2CCN(C(=O)c3cc(-c4ccc(F)cc4)[nH]c3C)CC2C)cc1 (stereo not given)	11.2µM*	-11.9%	?	-10.5%	?	-8.2
Cc1ccc(Nc2nc(N)nc(CN3CCN(Cc4ccc5c(c4)OCO5)CC3)n2)cc1C	?	.	?	0.1%	21.8%	?
COc1ccccc1CCNC(=O)c1ccc(NC(=O)N2CC(C)Sc3ccccc32)cc1 (stereo not given)	.	6.2%	.	.	.	-1.9
Cc1nc(-c2ccc(-n3nncc3-c3ccco3)cc2)cs1	?	50.1µM*	27.1%	-2.5%	18.8%	-15.9
CC(c1ccc(Br)cc1)N1CC23C=CC(O2)C(C(=O)O)C3C1=O (stereo not given)	8.8%	2.1%	.	-3.0%	22.8%	4.9
COc1ccc(/C=C2\Oc3cc(OCC(N)=O)ccc3C2=O)cc1OC	2.6%	-3.3%	6.1%	-2.8%	15.7%	25.8
O=c1[nH]nc(-c2ccc([N+](=O)[O-])o2)c(=O)[nH]1	14.2%	.	.	.	.	-93.2*
Cc1c(O)ccc(C(=O)CN2CCN(Cc3ccc4c(c3)OCO4)CC2)c1O	1.5%	?	-23.8%	-10.3%	11.7µM*	-32.1
O=C(COc1ccc(/C=N/NC(=O)c2ccccc2)cc1)Nc1ccc([N+](=O)[O-])cc1	14.3%	0.0%	36.8%	-3.4%	32.3%	48.8
CC(C)Cn1c(SCC(=O)c2ccc(Cl)s2)nnc1-c1ccco1	-16.0%	?	.	-8.0%	11.7µM*	-10.8
Cn1c(Cl)cnc1C1CC(=O)c2cc(Cl)ccc2O1 (stereo not given)	?	-22.4%	?	-47.9%	?	-95.7*
O=P(O)(COc1ccccc1)COc1ccccc1	-5.5%	10.0%	7.2%	-2.3%	13.1µM*	25.8
COc1ccc(CN(C(=O)c2ccc(C)cc2)C2CCS(=O)(=O)C2)cc1 (stereo not given)	6.4%	-12.5%	8.0%	-2.0%	14.5%	?
Cc1cc(C(=O)N/N=C2\CC(=O)CC(C)(C)C2)c(C)n1-c1ccccc1	-19.5%	-7.8%	?	-3.0%	?	?
COc1cc(OC)cc(C(=O)NCCC(c2ccccc2)c2ccccc2)c1	14.1µM*	-29.7%	?	0.5%	?	-11.4
CCOCCCn1c(SCC(=O)Nc2ccc(C(N)=O)cc2)nc2ccccc2c1=O	-11.1%	16.2%	-15.3%	-1.4%	-33.1%	48.2
Cc1ccccc1Cn1nnc2c1C(=O)c1ccccc1C2=O	?	.	.	.	.	80.3
COc1ccccc1C(=O)Nc1nc2ccccc2s1	?	-11.5%	?	.	?	-99.1*
CCN(CC)C(=O)C(=O)c1ccn(-c2c(C)csc2C(=O)OC)c1	-14.4%	7.1%	-11.0%	1.0%	-4.5%	34.7
C=CCNC(=S)N1CCN(Cc2ccc3c(c2)OCO3)CC1	0.6%	-8.8%	?	2.7%	?	-98.2*
Cc1ccc(CNCC(O)(c2ccccc2)c2ccc(F)cc2)cc1 (stereo not given)	8.3%	34.5%	?	-6.1%	0.0%	0.4
SMILES	HCV inhibitor	Sm TGR block	Pf growth 48h	SARS PLP yeast	Pf growth 96h	HCMV antiviral
CCC1=C(OC(=O)N(CC)CC)N2C(=O)OC(=NCCc3c[nH]c4ccccc34)[C@]2(Cc2ccccc2)[C@H]2C1=CC[C@H]1C(=O)N(CC(=O)OC)C(=O)[C@H]12	?	-12.1%	5.22µM*	0.2%	13.1µM*	-4.1
CC(C)n1c(SCC(=O)Nc2ccc3c(c2)OCO3)nc2c1c(=O)n(C)c(=O)n2C	?	-2.1%	-14.9%	-0.7%	-4.9%	-36.3
O=C(Nc1ccc(Cl)cc1)Nc1nnc(CSCc2ccccc2Cl)s1	?	-8.3%	?	-6.2%	?	-91.2*
CN1CCN(c2ccc(-c3cc(NC=O)c4ncc(-c5ccc(F)c(Cl)c5)n4c3)cc2)CC1	.	.	.	.	.	-92.1*
CCOC(=O)N/N=C1\CC(C)CC(C)(C)C1 (stereo not given)	25.0%	-6.9%	-3.4%	-8.4%	2.2%	-4.3
CC(=O)c1sc(Nc2nc3cc4c(cc3s2)OCO4)nc1C	?	?	101.6%	0.0%	?	15.6
O=C(/C=C/c1cccc([N+](=O)[O-])c1)Nc1cc(C(=O)O)cc(C(=O)O)c1	6.6%	-3.4%	?	0.8%	?	5.3
CC(C)N1CC2=C(OC(N)=C(C#N)C2c2cccnc2)/C(=C/c2cccnc2)C1 (stereo not given)	17.3%	-19.8%	?	1.1%	-1.2%	7.3
CCn1cc(/C=C(\NC(=O)c2ccccc2F)C(=O)N2CCN(C)CC2)c2ccccc21	.	.	.	.	.	6.1
COc1ccc(/C=N/Nc2cc(C)nc(-n3nc(C)cc3C)n2)c(OC)c1	?	-3.9%	1.47µM*	-12.9%	0.329µM*	-98.2*
O=[N+]([O-])c1cc(S(=O)(=O)C(F)(F)F)ccc1NCC1CCCO1 (stereo not given)	-20.0%	10.7%	20.4%	1.5%	6.4%	-20.6
Cc1cc(O)c(C2(C(F)(F)F)NCCNC2=O)cc1C (stereo not given)	18.3%	1.8%	31.0%	2.4%	?	-34.9
COc1ccc(CNCC(O)(c2ccc(F)cc2)c2ccc(F)cc2)cc1	?	0.2%	11.7µM*	0.7%	?	10.2
CC1CC=C(O)C12OCC(C)(C)CO2 (stereo not given)	18.8%	.	.	.	.	-7.6
O=C(NCCN1C(=O)S/C(=C\c2cccnc2)C1=O)c1cc(S(=O)(=O)N2CCOCC2)ccc1F	-9.6%	-15.4%	-5.9%	-0.2%	-6.2%	?
